Results on five compounds are retold here after PubChem BioAssay (NCATS).

SMILES strings stand for the structures. Inconclusive results are not listed. Active and inactive are the calls of the source. Unless noted, calls come from the whole dose curve; as a rule, active = well fitted curve in the direction sought with a large enough effect; inconclusive = small, poorly fitted or top-dose-only effect, or another doubt; inactive = no such curve, though single readings can be large; an effect the other way counts as inactive or inconclusive.

Test [1] in a line: qHTS Assay for Identifying Gametocytocidal Compounds (AID 743244).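 Note: % is set by controls: 0 for no effect and ±100 for the full control effect; actives lower the fluorescent signal which means gametocytes are killed.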 To be noted: P. falciparum 3D7 stage III-V gametocytes, alamarBlue, 72 h; max response: stronger effect = lower value. The method, boiled down:
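Viability read-out was resazurin reduction (alamarBlue, 24 h) measured at Ex 525/Em 598 nm. Beforehand, late-stage (III-V) 3D7 P. falciparum gametocytes at 20,000 cells/well were incubated with compound 72 h at 37C under 5% CO2.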
(Quantitative high-throughput screening tests each substance at several concentrations.)

Test [2] is described as follows: P-glycoprotein substrates identified in KB-8-5-11 adenocarcinoma cell line, qHTS therapeutic library screen (AID 1346987). Note: potency is the fitted concentration of half-maximal effect; nearly all actives have a fitted effect of over 65% in size. The method, boiled down: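 P-gp-mediated resistance screen: KB-8-5-11 cells treated 72 h with compounds in dose-response. CellTiter-Glo viability.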
Test [3] is described as follows: Primary qHTS for inhibitors of SARS-S pseudo-typed particle cell entry (AID 1479145; calls by dose curve; note: nearly all actives have a fitted effect of over 45% in size).
Test [4] can be described thus: Primary qHTS for Huh7 cytotoxicity: counterscreen for inhibitors of MERS-S pseudotyped particle cell entry (AID 1479147; calls by dose curve; note: % is set by controls: 0 for no effect and ±100 for the full control effect). To be noted: outcome: dose series up to 57.1 µM unless noted.
A short description of test [5]: Primary qHTS for inhibitors of MERS-S pseudo-typed particle cell entry (AID 1479149; calls by dose curve; note: nearly all actives have a fitted effect of over 60% in size).
Test [6] is described as follows: Primary qHTS for Vero E6 cytotoxicity: counterscreen for inhibitors of SARS-S pseudo-typed particle cell entry (AID 1479150; calls by dose curve). The note with it: outcome: dose series up to 57.1 µM unless noted.
Test [7] in a line: Cytotoxicity counterscreen for inhibitors of SARS-CoV-2 cell entry (AID 1645845; calls by dose curve; note: nearly all actives have a fitted effect of over 50% in size). The method, boiled down:
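48 h compound treatment (after 1 h preincubation), HEK293-ACE2 cells, 37 C/5% CO2; ATP luminescence endpoint; normalized to cell wells and media blanks.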

Test [8] is described as follows: Primary qHTS to identify inhibitors of SARS-CoV-2 cell entry (AID 1645846; calls by dose curve; note: nearly all actives have a fitted effect of over 45% in size). The note with it: activity change, negative = inhibition: at 57.1 µM (top of the series) unless noted. The method, boiled down: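 Luminescence readout (Bright-Glo luciferase) 48 h after pseudoparticle addition. HEK293-ACE2 cells, 1500/well; compound pre-incubation 1 h; Normalized to spike PP and bald PP.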

The target in test [9] is Glutathione peroxidase 1 (Homo sapiens) (UniProt P07203). The test is described as follows: Primary qHTS Assay for Inhibitors of Recombinant Selenoprotein Glutathione Peroxidase 1 (GPX1) (AID 1845191). Note: nearly all actives have a fitted effect of over 65% in size. The method, boiled down:
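10 nM GPX1 + cpd, 30 min RT; start w/ 1 mM GSH, 0.5 mM cumene hydroperoxide, 0.5 mM NADPH, 100 nM GR, 0.01% BSA; buffer 50 mM Tris-HCl pH 7.5, 2 mM EDTA, 150 mM NaCl; Fl 340/450, 0 & 15 min.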

The target in test [10] is Phospholipid hydroperoxide glutathione peroxidase GPX4 (Homo sapiens) (UniProt P36969). In words: Primary qHTS Assay for Inhibitors of Recombinant Selenoprotein Glutathione Peroxidase 4 (GPX4) (AID 1845192). Note: nearly all actives have a fitted effect of over 65% in size. The method, boiled down:
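NADPH consumption, followed by fluorescence at 340/450 nm between 0 and 15 min, reports GPX4 activity via coupled glutathione reductase (100 nM). Enzyme 200 nM was pre-exposed to compound 30 min; 0.5 mM cumene hydroperoxide and 1 mM GSH served as substrates.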

Test [11] can be described thus: qHTS assay for small molecule activators of the p53 signaling pathway (AID 651743; active = well fitted activation curve with a large enough effect in the signal ratio, not every such curve was filed as active; the % refers to the signal ratio; note: % of control where 0% means no effect). The note with it: HCT-116 p53RE-bla, beta-lactamase FRET ratio, 16 h; activation: stronger effect = higher value. The method, boiled down:
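Screen for p53 pathway agonists uses stably transfected p53RE-bla HCT-116 cells, 4,000 per well, treated 16 h at 37 C with compounds in DMSO.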

Test [12] in a line: qHTS assay for environmental chemicals that activate the Aryl hydrocarbon Receptor (AhR) signaling pathway (AID 651777). Note: % of control where 0% means no effect; nearly all actives have a fitted effect of over 15% in size. To be noted: 1A2-DRE human hepatoma cells, luciferase, 24 h; activation: stronger effect = higher value. The method, boiled down:
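Measured luciferase activity, read 30 min after One-Glo addition at room temperature, from human hepatoma cells bearing a dioxin response element–CYP1A2 promoter reporter and exposed to compound for 24 hr at 37 C.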

For test [13], the target named is Peroxisome proliferator-activated receptor alpha (Homo sapiens) (UniProt Q07869). The test is described as follows: qHTS assay for small molecule agonists of the peroxisome proliferator-activated receptor alpha (PPARalpha) signaling pathway (AID 651778). Note: % of control where 0% means no effect. The note with it: PathHunter PPARalpha complementation, chemiluminescence, 6 h; stronger effect = higher value. The method, boiled down:
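Chemiluminescence from complemented enzyme reported PPARalpha activation in cells after 6 hr of compound treatment at 37 C. The detection reagent was incubated for 60 min at room temperature, and compounds were scored as agonists.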

Test [14] in a line: qHTS assay for small molecule agonists of the antioxidant response element (ARE) signaling pathway measured by Nrf2-dependant transcriptional activity (AID 720636; active = well fitted curve in the direction sought with a large enough effect in the repeat runs; an effect the other way counts as inactive or inconclusive;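 note: HepG2 cells with an ARE-driven luciferase reporter; % of control where 0% means no effect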). The method, boiled down: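 In HepG2 cells engineered with an Nrf2-responsive luciferase gene, ARE induction was quantified as luminescence after 16 hr compound treatment at 37 C.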
The nature of test [15]: qHTS assay for small molecule agonists of the antioxidant response element (ARE) signaling pathway measured by Nrf2-dependant transcriptional activity - cell viability counter screen (AID 720653; active = well fitted curve in the direction sought with a large enough effect in the repeat runs; an effect the other way counts as inactive or inconclusive; note: % is set by controls: 0 for no effect and ±100 for the full control effect). To be noted: ARE-bla HepG2 viability, CellTiter-Glo ATP luminescence, 16 h; max response: stronger effect = lower value. The method, boiled down:
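Cytotoxicity counter screen: intracellular ATP quantified by CellTiter-Glo luminescence in the same ARE-bla HepG2 plates, after 16 h compound exposure and a 2 h beta-lactamase substrate step.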

Test [16] is described as follows: qHTS assay for cell viability of HEK293 cells (AID 743288). Note: % is set by controls: 0 for no effect and ±100 for the full control effect; nearly all actives have a fitted effect of over 50% in size. The note with it: ATP luminescence (CellTiter-Glo), 18 h; max response: stronger effect = lower value. The method, boiled down: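 Parental HEK293 cells were seeded at 2,000 cells/well, rested at least 5 h at 37 C, then exposed to compounds in DMSO for 18 h at 37 C. Viability was read as ATP-dependent luciferase luminescence after 30 min at room temperature.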

The nature of test [17]: qHTS assay for cell viability of the p53RE-bla HCT-116 cell line (AID 743292). Note: % is set by controls: 0 for no effect and ±100 for the full control effect; nearly all actives have a fitted effect of over 55% in size. The method, boiled down: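 Intracellular ATP of p53RE-bla HCT-116 cells measured by luciferase luminescence following 16 h compound incubation at 37 C; DMSO-only wells served as vehicle controls.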
For test [18], the target named is Nuclear receptor subfamily 1 group I member 2 (Rattus norvegicus) (UniProt Q9R1A7). The test is described as follows: qHTS assay for small molecule activators of the rat pregnane X receptor (rPXR) signaling pathway (AID 651751; call rule not given here; note: 0% is about no effect). To be noted: rPXR reporter cells, luciferase (One-Glo), 24 h.
Test [19] is described as follows: qHTS assay for small molecule activators of the human pregnane X receptor (PXR) signaling pathway (AID 720659; call rule not given here; note: 0% is about no effect).
Test [20] in a line: qHTS for Inhibitors of the Functional Ribonucleoprotein Complex (vRNP) of Lassa (LASV) Arenavirus: LASV Primary Screen - GLuc reporter signal (AID 1347082; calls by dose curve; tested in HEK293 reporter line; note: % is set by controls: 0 for no effect and ±100 for the full control effect; nearly all actives have a fitted effect of over 60% in size).
Test [21] can be described thus: qHTS for Inhibitors of the Functional Ribonucleoprotein Complex (vRNP) of Lassa (LASV) Arenavirus: Viability assay - alamar blue signal for LASV Primary Screen (AID 1347083; calls by dose curve; tested in HEK293 reporter line; note: % is set by controls: 0 for no effect and ±100 for the full control effect; nearly all actives have a fitted effect of over 80% in size).
Test [22] can be described thus: qHTS for Inhibitors of the Functional Ribonucleoprotein Complex (vRNP) of Lymphocytic Choriomeningitis Arenaviruses (LCMV): Viability assay - alamar blue signal for LCMV Primary Screen (AID 1347085; calls by dose curve; tested in HEK293 reporter line; note: nearly all actives have a fitted effect of over 80% in size; note: potency is the fitted concentration of half-maximal effect; for activity change, negative = lower viability: % is set by controls: 0 for no effect and ±100 for the full control effect).
The target of test [23] is Nucleoprotein (Lymphocytic choriomeningitis virus (strain Armstrong)) (UniProt P09992). The test is described as follows: qHTS for Inhibitors of the Functional Ribonucleoprotein Complex (vRNP) of Lymphocytic Choriomeningitis Arenaviruses (LCMV): LCMV Primary Screen - GLuc reporter signal (AID 1347086; calls by dose curve; note: % is set by controls: 0 for no effect and ±100 for the full control effect; nearly all actives have a fitted effect of over 70% in size).
Nucleoprotein (Lymphocytic choriomeningitis virus (strain Armstrong)), sequence (P09992 whole entry, looked up): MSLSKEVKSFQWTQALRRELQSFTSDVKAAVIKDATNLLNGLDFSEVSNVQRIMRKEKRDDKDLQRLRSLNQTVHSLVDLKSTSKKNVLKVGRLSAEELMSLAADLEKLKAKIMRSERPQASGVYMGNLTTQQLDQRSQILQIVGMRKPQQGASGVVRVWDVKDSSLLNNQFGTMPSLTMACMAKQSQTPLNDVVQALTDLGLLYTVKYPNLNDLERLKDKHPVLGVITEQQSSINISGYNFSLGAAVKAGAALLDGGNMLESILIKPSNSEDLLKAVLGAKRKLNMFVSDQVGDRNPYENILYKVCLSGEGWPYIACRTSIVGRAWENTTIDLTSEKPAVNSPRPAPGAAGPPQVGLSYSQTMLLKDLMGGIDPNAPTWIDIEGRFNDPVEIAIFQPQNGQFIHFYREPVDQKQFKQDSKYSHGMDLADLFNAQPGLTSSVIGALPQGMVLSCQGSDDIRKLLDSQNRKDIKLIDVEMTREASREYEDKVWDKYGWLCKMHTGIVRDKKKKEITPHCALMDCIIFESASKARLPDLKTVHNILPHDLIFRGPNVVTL

Nuclear receptor subfamily 1 group I member 2 (Rattus norvegicus), sequence (Q9R1A7 whole entry, looked up): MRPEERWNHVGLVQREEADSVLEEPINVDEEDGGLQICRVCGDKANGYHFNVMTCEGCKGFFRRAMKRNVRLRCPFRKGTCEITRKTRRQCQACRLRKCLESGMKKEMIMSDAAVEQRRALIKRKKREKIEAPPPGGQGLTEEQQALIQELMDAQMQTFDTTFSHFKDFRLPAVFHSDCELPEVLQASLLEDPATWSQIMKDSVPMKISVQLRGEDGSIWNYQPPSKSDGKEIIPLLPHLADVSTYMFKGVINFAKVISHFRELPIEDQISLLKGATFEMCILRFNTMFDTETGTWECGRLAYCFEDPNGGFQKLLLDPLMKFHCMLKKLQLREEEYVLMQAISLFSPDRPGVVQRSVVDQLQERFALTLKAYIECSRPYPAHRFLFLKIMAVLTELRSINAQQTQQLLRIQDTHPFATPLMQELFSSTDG
Glutathione peroxidase 1 (Homo sapiens), sequence (P07203 whole entry, looked up): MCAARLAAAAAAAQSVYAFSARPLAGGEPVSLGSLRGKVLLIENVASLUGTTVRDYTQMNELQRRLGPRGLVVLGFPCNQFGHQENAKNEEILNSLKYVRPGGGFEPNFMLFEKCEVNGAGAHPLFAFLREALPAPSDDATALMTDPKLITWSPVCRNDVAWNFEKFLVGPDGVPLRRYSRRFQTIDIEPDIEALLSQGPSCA
Phospholipid hydroperoxide glutathione peroxidase GPX4 (Homo sapiens), sequence (P36969 whole entry, looked up): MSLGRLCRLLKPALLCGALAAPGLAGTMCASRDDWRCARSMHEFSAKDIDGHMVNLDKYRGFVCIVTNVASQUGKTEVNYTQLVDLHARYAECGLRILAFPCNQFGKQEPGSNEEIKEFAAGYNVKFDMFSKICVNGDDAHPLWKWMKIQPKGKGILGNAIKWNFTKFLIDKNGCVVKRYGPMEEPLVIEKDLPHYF
Peroxisome proliferator-activated receptor alpha (Homo sapiens), sequence (Q07869 whole entry, looked up): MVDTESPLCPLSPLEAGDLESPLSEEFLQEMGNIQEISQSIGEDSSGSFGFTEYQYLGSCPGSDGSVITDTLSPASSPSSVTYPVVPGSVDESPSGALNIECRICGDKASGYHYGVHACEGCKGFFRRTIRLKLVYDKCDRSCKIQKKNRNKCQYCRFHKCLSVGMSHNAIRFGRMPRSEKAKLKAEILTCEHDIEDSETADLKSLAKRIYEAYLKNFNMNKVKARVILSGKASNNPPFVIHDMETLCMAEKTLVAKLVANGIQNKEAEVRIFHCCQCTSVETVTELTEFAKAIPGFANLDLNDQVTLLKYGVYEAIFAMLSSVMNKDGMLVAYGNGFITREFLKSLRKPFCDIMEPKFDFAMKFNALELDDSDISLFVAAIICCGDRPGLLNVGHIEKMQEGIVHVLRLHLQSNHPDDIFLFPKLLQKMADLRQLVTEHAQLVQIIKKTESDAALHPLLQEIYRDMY

As for `C[C@]12CC[C@H]3[C@@H](CCC4=CC(=O)CC[C@@]43C)[C@@H]1CC[C@@H]2OC(=O)CCc1ccccc1`, the max response in test [1] was 3.81% (inactive). In addition, the Potency in test [2] is 10 µM (active). For the same compound, the Potency result in [3], in test [5], in test [7], in test [9] and in test [10] was “inactive” throughout. Also, the compound was classed as inactive in [4] and in test [6]. Besides, the activity change, negative = inhibition in test [8] is -18.9%.

As for `C[C@]12CC[C@H]3[C@@H](CCC4=CC(=O)CC[C@@]43C)[C@@H]1CC[C@H]2O`, the figures for the activation in [11] and in test [12] were 0.0688% (inactive) and -2.33% (inactive), respectively. Besides, the max response was -2.25% (inactive) in [13]; 1.08% (inactive) in [15]; -4.18% (inactive) in test [1]; -7.89% (inactive) in test [16]; 3.9% (inactive) in [18]. The Potency entry in test [14] is “inactive”. In addition, the compound was classed as inactive in [17] and in test [19]. Also, the Potency in test [2] is 2.59 µM (active).

`NC(=O)[C@H]1CCCN1C(=O)[C@H](Cc1cnc[nH]1)NC(=O)[C@@H]1CCC(=O)N1`: the activity change, negative = inhibition was 10.2% [at 5.82 µM] (inactive) in [20] and -2.24% [at 5.82 µM] (inactive) in test [23]. Moreover, the activity change, negative = reduced viability in test [21] is 6.52% [at 5.82 µM] (inactive). Moreover, in [22], the activity change, negative = lower viability is -0.247% [at 5.82 µM] (inactive).

Take `CC(C)(O)CC(=O)NCCn1ccc2ncnc(Nc3ccc(Oc4cccc(C(F)(F)F)c4)c(Cl)c3)c21`: the Potency result in test [20] and in test [21] was “inactive” in each case. For the same compound, in test [22], the Potency was 769 nM (active).

Take `COc1cc(OC)c2c(=O)cc(-c3ccccc3)oc2c1`: the Potency result in test [20], in test [21] and in test [22] was “inactive” in each case.
